Test results taken from PubChem BioAssay (Tox21).
A number with no mark means an inactive call. Results filed as inconclusive are left out. A call without a number means that no potency is given here. Active and inactive are the calls of the source. Unless noted, the call rests on the fitted dose curve.

Tests used:
[1] = Nuclear factor erythroid 2-related factor 2/antioxidant responsive element (Nrf2/ARE) small molecule agonists: qHTS cell viability counter screen in human keratinocytes (AID 1919968; active means well fitted curve in the direction sought with a large enough effect in the repeat runs; an effect the other way counts as inactive or inconclusive; further: nearly all actives have a fitted effect of over 55% in size)
Procedure, shortened: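 In human HaCaT keratinocytes stably expressing an ARE-driven luciferase, compound exposure lasted 23 h at 37 C under 5% CO2. Viable cells are quantified with a protease-based fluorogenic reagent (CellTiter-Fluor) read 1 h after addition.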

[2] = Nuclear factor erythroid 2-related factor 2/antioxidant responsive element (Nrf2/ARE) small molecule agonists: luciferase reporter gene qHTS assay in human keratinocytes (AID 1919969); further: nearly all actives have a fitted effect of over 35% in size
[3] = molecular target: Gonadotropin-releasing hormone receptor (Homo sapiens) (UniProt P30968); test: Human gonadotropin-releasing hormone receptor (GnRHR) small molecule agonists, calcium flux assay in GnRHR-HEK293 cells (AID 1920063); further: nearly all actives have a fitted effect of over 35% in size
Procedure, shortened: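 Intracellular calcium rise is the read-out: engineered human GnRHR HEK293 cells, dye-loaded, are exposed to DMSO-dissolved compounds and fluorescence at Ex/Em 480/540 is tracked for 3 min.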

[4] = molecular target: KiSS-1 receptor (Homo sapiens) (UniProt Q969F8); test: Human kisspeptin (KISS1R) small molecule agonists, calcium flux assay in KISS1R-HEK293 cells (AID 1920064; active means well fitted curve in the direction sought with a large enough effect in the repeat runs; an effect the other way counts as inactive or inconclusive)
Procedure, shortened: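 Concentration-response testing used 15 concentrations in triplicate on human KISS1R-expressing HEK293 cells. Calcium-dependent fluorescence (Ex/Em 480/540) was followed kinetically for 3 min after compound transfer.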

[5] = G protein-coupled receptor (GPCR) small molecule agonists, calcium flux assay: HEK293 wild type cell line counter screen (AID 1920065)
Procedure, shortened: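 Fluorescence intensity signals activation. After overnight (18 h) culture and a 1 h calcium dye load at 37 C, compounds are added by pin tool and the plate read at 480/540 nm for 3 min in 1 s steps.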

[6] = p53 small molecule agonists, cell-based qHTS assay with human liver microsomes (AID 1963577);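 further: p53 response element beta-lactamase reporter cells with liver microsomes plus NADPH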
Procedure, shortened: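 Steps: plate p53RE-bla cells, incubate 5 h at 37 C; add compound in DMSO; add microsomes (0.5 mg/mL final) and NADPH (0.5 mg/mL final); incubate 16 h at 37 C; add LiveBLAzer, 2 h RT; read fluorescence.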

[7] = p53 small molecule agonists, cell-based qHTS assay with rat liver microsomes (AID 1963578)
Procedure, shortened: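 Metabolic activation is supplied by rat liver microsomes with NADPH (each 0.5 mg/mL final). p53RE-bla cells incubate with compound 16 h at 37 C; reporter activity is measured by LiveBLAzer fluorescence.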

[8] = p53 small molecule agonists, cell-based qHTS assay with human liver microsomes: qHTS cell viability counter screen (AID 1963579); further: nearly all actives have a fitted effect of over 45% in size
Procedure, shortened: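 After the 460/530 nm beta-lactamase read, CellTiter-Glo was added to the same wells and luminescence measured after 30 min at room temperature, giving viability of p53RE-bla cells treated 16 h with compounds plus microsomes and NADPH.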

[9] = p53 small molecule agonists, cell-based qHTS assay with rat liver microsomes: qHTS cell viability counter screen (AID 1963580); further: nearly all actives have a fitted effect of over 45% in size
Procedure, shortened: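 After the beta-lactamase ratio was read, CellTiter-Glo was added to the same wells and luminescence measured at 30 min; cells had been treated 16 h at 37 C with compounds, rat liver microsomes and NADPH (0.5 mg/mL final each).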

[10] = p53 small molecule agonists, cell-based qHTS assay: qHTS cell viability counter screen (AID 1963581); further: nearly all actives have a fitted effect of over 45% in size
Procedure, shortened: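 Luminescence from CellTiter-Glo, reflecting ATP content, serves as the cytotoxicity measure; it is taken after the 2 h reporter substrate step in HCT-116 p53RE-bla cells dosed for 16 h at 37 C.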

[11] = p53 small molecule agonists, cell-based qHTS assay (AID 1963582; active means well fitted activation curve with a large enough effect in the signal ratio in the repeat runs, not every such curve was filed as active; the % refers to the signal ratio)
Procedure, shortened: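 After plating, p53RE-bla cells sat 5 h in the incubator; compounds or DMSO vehicle were pinned in; a 16 h incubation at 37 C followed; FRET substrate was added and, 2 h later at RT, fluorescence was measured.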

[12] = molecular target: 5-hydroxytryptamine receptor 2A (Homo sapiens) (UniProt P28223); test: 5-hydroxytryptamine receptor 2A (HTR2A) small molecule antagonists, cell-based qHTS assay (AID 1963586); further: nearly all actives have a fitted effect of over 45% in size; further: potency means the concentration at half of the fitted maximal effect
Procedure, shortened: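 CHO cells stably expressing human HTR2A were plated for 18 h at 37 C, then loaded with calcium dye for 1 h. Compounds were preincubated 5 min at room temperature before DOI (4 nM solution) was added. Kinetic fluorescence was read for 3 min.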

[13] = molecular target: 5-hydroxytryptamine receptor 2A (Homo sapiens) (UniProt P28223); test: 5-hydroxytryptamine receptor 2A (HTR2A) small molecule agonists, cell-based qHTS assay (AID 1963587); further: nearly all actives have a fitted effect of over 30% in size
Procedure, shortened: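 CHO cells stably expressing human HTR2A, plated 18 h, loaded with calcium dye 1 h at 37 C. Agonist mode: compounds added and intracellular calcium fluorescence recorded kinetically for 2 min at 1 sec intervals.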

[14] = molecular target: Muscarinic acetylcholine receptor M1 (Homo sapiens) (UniProt P11229); test: Cholinergic receptor muscarinic 1 (CHRM1) small molecule antagonists, cell-based qHTS assay (AID 1963588); further: nearly all actives have a fitted effect of over 40% in size
Procedure, shortened: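 Compounds were tested at 15 concentrations in three independent runs. Dye-loaded CHRM1-CHO cells were exposed 5 min at room temperature before stimulation by acetylcholine added at 50nM. Intracellular calcium was read kinetically on FDSS for 3 min.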

[15] = molecular target: Muscarinic acetylcholine receptor M1 (Homo sapiens) (UniProt P11229); test: Cholinergic receptor muscarinic 1 (CHRM1) small molecule agonists, cell-based qHTS assay (AID 1963589); further: nearly all actives have a fitted effect of over 35% in size
Procedure, shortened: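 Fluorescent calcium dye reports M1 activation in stably transfected CHO cells. Compounds, 15 concentrations, added after 1 h dye loading at 37 C; kinetic reading at 1 sec intervals.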

[16] = cAMP Responsive Elements (CRE) small molecule agonists, cell-based qHTS assay (AID 1963590)
Procedure, shortened: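 Compound exposure lasted 3 h at 37 C/5% CO2 in CRE-bla HEK 293T cells grown in assay medium with 10% dialyzed FBS and 25 mM HEPES. Reporter signal came from LiveBLAzer B/G FRET substrate, 2 h, room temperature.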

[17] = cAMP Responsive Elements (CRE) small molecule antagonists, cell-based qHTS assay (AID 1963591; active means well fitted inhibition curve with a large enough effect in the signal ratio in the repeat runs, not every such curve was filed as active; the % refers to the signal ratio)
Procedure, shortened: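 Stimulation used NKH477 at a final 0.25 uM for 3 h in compound-treated CRE-bla HEK293T cells, seeded 18 h beforehand. Reporter activity was measured with LiveBLAzer B/G FRET substrate after 2 h at room temperature.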

[18] = molecular target: Beta-2 adrenergic receptor (Homo sapiens) (UniProt P07550); test: Adrenergic beta2 receptor (ADRB2) small molecule antagonists, cell-based qHTS assay (AID 1963592); further: series mostly up to about 92 µM; nearly all actives have a fitted effect of over 50% in size
Procedure, shortened: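 Assay format: CHO-ADRB2 cells, 18-20hr seeding at 37C/5% CO2, then compound plus 1nM isoproterenol agonist mix for 0.5hr RT. Homogeneous time-resolved fluorescence cAMP detection after 1hr, expressed as 665/615 nm ratio.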

[19] = molecular target: D(2) dopamine receptor (Homo sapiens) (UniProt P14416); test: Dopamine D2 receptor (DRD2) small molecule agonists, cell-based qHTS assay (AID 1963594); further: nearly all actives have a fitted effect of over 35% in size
Procedure, shortened: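 HEK293 cells stably expressing human DRD2, pre-treated with PDE inhibitor Ro20-1724 (0.1 mM final) and compound 10 min at room temperature, then stimulated with NKH477 (200nM […]) for 30 min. cAMP read by HTRF (665/620 nm).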

[20] = molecular target: D(2) dopamine receptor (Homo sapiens) (UniProt P14416); test: Dopamine D2 receptor (DRD2) small molecule antagonists, cell-based qHTS assay (AID 1963595; active means well fitted inhibition curve with a large enough effect in the signal ratio in the repeat runs, with a control signal flat; the % refers to the signal ratio; further: potency means the concentration at half of the fitted maximal effect)
Procedure, shortened: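 Antagonist mode in DRD2-HEK293 cells: after compound addition with 0.1 mM Ro20-1724, cells received quinpirole (12 nM) and NKH477 (200 nM) for 30 min at room temperature; HTRF cAMP read after 1 h detection.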

Beta-2 adrenergic receptor (Homo sapiens), sequence (P07550 whole entry, looked up): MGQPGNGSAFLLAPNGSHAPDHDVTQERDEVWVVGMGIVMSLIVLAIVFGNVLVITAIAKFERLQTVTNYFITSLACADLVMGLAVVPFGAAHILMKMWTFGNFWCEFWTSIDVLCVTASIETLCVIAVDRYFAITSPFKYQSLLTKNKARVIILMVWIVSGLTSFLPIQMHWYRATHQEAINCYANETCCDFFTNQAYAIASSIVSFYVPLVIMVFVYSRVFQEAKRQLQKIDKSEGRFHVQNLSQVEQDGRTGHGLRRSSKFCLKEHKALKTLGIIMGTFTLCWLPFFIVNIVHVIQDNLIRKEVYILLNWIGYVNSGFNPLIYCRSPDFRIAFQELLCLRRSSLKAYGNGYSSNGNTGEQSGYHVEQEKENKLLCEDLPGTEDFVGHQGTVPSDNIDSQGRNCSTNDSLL
5-hydroxytryptamine receptor 2A (Homo sapiens), sequence (P28223 whole entry, looked up): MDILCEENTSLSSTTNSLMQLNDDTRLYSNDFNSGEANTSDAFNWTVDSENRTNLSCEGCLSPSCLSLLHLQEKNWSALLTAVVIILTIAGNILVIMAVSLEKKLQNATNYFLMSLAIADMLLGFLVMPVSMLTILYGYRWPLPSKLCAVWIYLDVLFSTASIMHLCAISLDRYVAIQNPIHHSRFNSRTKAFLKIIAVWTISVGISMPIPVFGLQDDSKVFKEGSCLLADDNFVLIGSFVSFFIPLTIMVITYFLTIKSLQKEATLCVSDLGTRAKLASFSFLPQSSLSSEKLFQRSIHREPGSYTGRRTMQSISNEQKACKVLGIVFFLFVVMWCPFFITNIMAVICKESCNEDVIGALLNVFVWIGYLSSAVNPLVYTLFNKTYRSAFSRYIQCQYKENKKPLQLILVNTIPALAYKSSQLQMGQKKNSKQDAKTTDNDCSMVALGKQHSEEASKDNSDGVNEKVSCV
KiSS-1 receptor (Homo sapiens), sequence (Q969F8 whole entry, looked up): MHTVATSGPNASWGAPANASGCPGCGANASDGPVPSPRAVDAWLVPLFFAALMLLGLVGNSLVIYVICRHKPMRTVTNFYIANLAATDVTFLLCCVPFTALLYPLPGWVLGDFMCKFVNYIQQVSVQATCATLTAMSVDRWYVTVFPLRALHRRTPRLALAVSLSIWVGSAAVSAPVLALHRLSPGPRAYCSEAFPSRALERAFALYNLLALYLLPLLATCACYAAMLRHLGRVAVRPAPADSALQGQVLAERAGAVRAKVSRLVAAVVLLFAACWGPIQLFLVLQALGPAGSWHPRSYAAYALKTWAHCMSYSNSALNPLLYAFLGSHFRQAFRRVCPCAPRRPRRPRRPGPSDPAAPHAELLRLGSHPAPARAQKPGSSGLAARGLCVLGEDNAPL
Gonadotropin-releasing hormone receptor (Homo sapiens), sequence (P30968 whole entry, looked up): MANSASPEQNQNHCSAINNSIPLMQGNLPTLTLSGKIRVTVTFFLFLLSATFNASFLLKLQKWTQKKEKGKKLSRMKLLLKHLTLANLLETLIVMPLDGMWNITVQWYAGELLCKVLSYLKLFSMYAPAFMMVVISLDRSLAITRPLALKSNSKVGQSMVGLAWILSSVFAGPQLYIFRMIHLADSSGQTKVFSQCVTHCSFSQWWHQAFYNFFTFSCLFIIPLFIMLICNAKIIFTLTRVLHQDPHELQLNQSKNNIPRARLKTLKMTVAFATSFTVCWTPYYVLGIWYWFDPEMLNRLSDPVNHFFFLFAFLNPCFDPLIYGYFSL
D(2) dopamine receptor (Homo sapiens), sequence (P14416 whole entry, looked up): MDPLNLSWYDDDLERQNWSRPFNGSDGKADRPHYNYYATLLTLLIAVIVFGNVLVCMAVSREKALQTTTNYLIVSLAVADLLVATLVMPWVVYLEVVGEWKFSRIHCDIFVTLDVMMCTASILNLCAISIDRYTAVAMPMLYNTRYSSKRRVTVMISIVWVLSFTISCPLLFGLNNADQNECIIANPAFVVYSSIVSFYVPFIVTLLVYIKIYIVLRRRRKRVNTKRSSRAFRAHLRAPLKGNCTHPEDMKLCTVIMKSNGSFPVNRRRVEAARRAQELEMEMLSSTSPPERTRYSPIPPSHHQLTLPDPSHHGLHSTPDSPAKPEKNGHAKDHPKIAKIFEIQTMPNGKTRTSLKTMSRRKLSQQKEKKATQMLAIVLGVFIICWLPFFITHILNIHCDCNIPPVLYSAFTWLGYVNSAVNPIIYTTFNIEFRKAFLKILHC
Muscarinic acetylcholine receptor M1 (Homo sapiens), sequence (P11229 whole entry, looked up): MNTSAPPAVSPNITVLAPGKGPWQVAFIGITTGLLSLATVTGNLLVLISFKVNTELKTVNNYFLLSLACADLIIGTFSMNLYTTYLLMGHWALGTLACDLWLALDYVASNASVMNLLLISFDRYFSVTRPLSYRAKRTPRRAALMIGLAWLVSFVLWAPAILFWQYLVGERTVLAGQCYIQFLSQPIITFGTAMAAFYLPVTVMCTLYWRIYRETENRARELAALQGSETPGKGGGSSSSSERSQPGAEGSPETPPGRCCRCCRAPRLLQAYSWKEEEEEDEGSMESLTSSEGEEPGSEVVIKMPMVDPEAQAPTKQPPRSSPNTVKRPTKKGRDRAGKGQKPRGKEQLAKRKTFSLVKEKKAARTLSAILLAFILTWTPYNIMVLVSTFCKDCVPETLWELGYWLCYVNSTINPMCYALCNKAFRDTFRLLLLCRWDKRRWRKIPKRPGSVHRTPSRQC

SMILES	Potency [1]	Potency [2]	Potency [3]	Potency [4]	Potency [5]	Potency [6]	Potency [7]	Potency [8]	Potency [9]	Potency [10]	Potency [11]	Potency [12]	Potency [13]	Potency [14]	Potency [15]	Potency [16]	Potency [17]	Potency [18]	Potency [19]	Potency [20]
CC(=O)Oc1cccc(O)c1	inactive	inactive	inactive	inactive	inactive	inactive	inactive	inactive	inactive	inactive	inactive	inactive	inactive	inactive	inactive	inactive	inactive	inactive	inactive	inactive
O=C(CCCN1CCC(O)(c2cccc(C(F)(F)F)c2)CC1)c1ccc(F)cc1	inactive	inactive	inactive	inactive	inactive	inactive	inactive	inactive	inactive	inactive	inactive	0.365 µM (active)	inactive	inactive	inactive	inactive	inactive	inactive	inactive	0.0042 µM (active)
O=C1CCCc2ccccc21	inactive	inactive	inactive	inactive	inactive	inactive	inactive	inactive	inactive	inactive	inactive	inactive	inactive	inactive	inactive	inactive	inactive	inactive	inactive	inactive
c1cnc2cc3c(cc2n1)C1CNCC3C1	inactive	inactive	inactive	inactive	inactive	inactive	inactive	inactive	inactive	inactive	inactive	inactive	inactive	inactive	inactive	inactive	inactive	inactive	inactive	inactive
Cc1cc(C)cc(N)c1	inactive	inactive	inactive	inactive	inactive	inactive	inactive	inactive	inactive	inactive	inactive	inactive	inactive	inactive	inactive	inactive	inactive	inactive	inactive	inactive
O=C(Cn1ccnc1[N+](=O)[O-])NCc1ccccc1	inactive	inactive	inactive	inactive	inactive	inactive	inactive	inactive	inactive	inactive	inactive	inactive	inactive	inactive	inactive	inactive	inactive	inactive	inactive	inactive
CC(C)(O)C(=O)O	inactive	inactive	inactive	inactive	inactive	inactive	inactive	inactive	inactive	inactive	inactive	inactive	inactive	inactive	inactive	inactive	inactive	inactive	inactive	inactive
CN1C(CCl)Nc2cc(Cl)c(S(N)(=O)=O)cc2S1(=O)=O (stereo not given)	inactive	inactive	inactive	inactive	inactive	inactive	inactive	inactive	inactive	inactive	inactive	inactive	inactive	inactive	inactive	inactive	inactive	inactive	inactive	inactive
O=S(=O)(O)c1cccc2ccccc12	inactive	inactive	inactive	inactive	inactive	inactive	inactive	inactive	inactive	inactive	inactive	inactive	inactive	inactive	inactive	inactive	inactive	inactive	inactive	inactive
FC(F)(F)c1ccccc1	inactive	inactive	inactive	inactive	inactive	inactive	inactive	inactive	inactive	inactive	inactive	inactive	inactive	inactive	inactive	inactive	inactive	inactive	inactive	inactive
C=CC(=O)OCCCCCCCC	inactive	inactive	inactive	inactive	inactive	inactive	inactive	inactive	inactive	inactive	inactive	inactive	inactive	inactive	inactive	inactive	inactive	inactive	inactive	inactive
O=C(O)c1ccccc1S	inactive	inactive	inactive	inactive	inactive	inactive	inactive	inactive	inactive	inactive	inactive	inactive	inactive	inactive	inactive	inactive	inactive	inactive	inactive	inactive
CC(C)C(=O)c1ccccc1	inactive	inactive	inactive	inactive	inactive	inactive	inactive	inactive	inactive	inactive	inactive	inactive	inactive	inactive	inactive	inactive	inactive	inactive	inactive	inactive
Brc1cc(Br)cc(Br)c1	inactive	inactive	inactive	inactive	inactive	inactive	inactive	inactive	inactive	inactive	inactive	inactive	inactive	inactive	inactive	inactive	inactive	inactive	inactive	inactive
